According to PubChem BioAssay (Tox21):
A number with no mark means an inactive call. Results filed as inconclusive are left out. A call without a number means that no potency is given here. Activity calls are given as the source filed them. Unless noted, calls come from the whole dose curve; as a rule, active = well fitted curve in the direction sought with a large enough effect in the repeat runs; inconclusive = weak or mixed curves; inactive = no such curve, though single readings can be large; an effect the other way counts as inactive or inconclusive.

Columns and labels:
[1] = qHTS assay to identify small molecule antagonists of the glucocorticoid receptor (GR) signaling pathway - cell viability counter screen (AID 720693); note: nearly all actives have a fitted effect of over 55% in size
[2] = qHTS assay for identifying genotoxic compounds that show differential cytotoxicity against isogenic chicken DT40 cell lines with known DNA damage response pathways - wild type cell line (AID 743012); note: nearly all actives have a fitted effect of over 60% in size; note: potency is the fitted concentration of half-maximal effect
How it was run: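 Luminescent ATP viability signal (CellTiter-Glo, 30 min RT) recorded after wild type DT40 cells were incubated with compounds for 40 h at 37 C/5% CO2.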

[3] = qHTS assay for identifying genotoxic compounds that show differential cytotoxicity against isogenic chicken DT40 cell lines with known DNA damage response pathways - Rad54/Ku70 mutant cell line (AID 743015); note: nearly all actives have a fitted effect of over 60% in size; note: potency is the fitted concentration of half-maximal effect
[4] = qHTS assay to identify small molecule antagonists of the androgen receptor (AR) signaling pathway - cell viability counter screen (AID 743033; note: nearly all actives have a fitted effect of over 45% in size)
[5] = biological target: Androgen receptor (Homo sapiens) (UniProt P10275); test: qHTS assay to identify small molecule antagonists of the androgen receptor (AR) signaling pathway (AID 743035; active = well fitted inhibition curve with a large enough effect in the signal ratio in the repeat runs, not every such curve was filed as active; the % refers to the signal ratio; note: potency is the fitted concentration of half-maximal effect)
Androgen receptor (Homo sapiens), sequence (P10275 whole entry, looked up): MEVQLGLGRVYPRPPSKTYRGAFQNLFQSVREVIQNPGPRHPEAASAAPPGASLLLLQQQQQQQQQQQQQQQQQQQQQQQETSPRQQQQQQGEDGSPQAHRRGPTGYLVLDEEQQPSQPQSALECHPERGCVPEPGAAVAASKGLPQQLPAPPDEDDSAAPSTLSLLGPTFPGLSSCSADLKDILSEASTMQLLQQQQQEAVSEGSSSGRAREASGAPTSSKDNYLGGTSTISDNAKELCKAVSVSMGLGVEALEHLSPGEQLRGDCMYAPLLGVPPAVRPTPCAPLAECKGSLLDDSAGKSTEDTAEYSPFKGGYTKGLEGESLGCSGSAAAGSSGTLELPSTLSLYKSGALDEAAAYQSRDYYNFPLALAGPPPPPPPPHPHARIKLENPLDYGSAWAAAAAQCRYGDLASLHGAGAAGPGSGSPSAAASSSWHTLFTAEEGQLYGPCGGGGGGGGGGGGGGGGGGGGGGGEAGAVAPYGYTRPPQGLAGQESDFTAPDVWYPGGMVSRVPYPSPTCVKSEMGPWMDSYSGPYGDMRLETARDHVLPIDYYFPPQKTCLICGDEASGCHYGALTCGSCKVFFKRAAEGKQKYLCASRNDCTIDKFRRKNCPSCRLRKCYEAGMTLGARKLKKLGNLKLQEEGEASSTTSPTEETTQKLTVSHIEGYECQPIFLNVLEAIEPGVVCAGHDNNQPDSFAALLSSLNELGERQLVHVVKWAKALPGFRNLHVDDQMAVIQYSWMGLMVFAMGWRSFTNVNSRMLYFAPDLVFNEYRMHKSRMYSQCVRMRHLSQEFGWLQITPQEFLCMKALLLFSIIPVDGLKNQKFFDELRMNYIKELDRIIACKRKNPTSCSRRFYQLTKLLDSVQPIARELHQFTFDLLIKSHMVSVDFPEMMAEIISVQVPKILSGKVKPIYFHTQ
How it was run: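 Quantitative HTS of the Tox21 10K library used HEK293 AR-UAS-bla cells stimulated with R1881 alongside compound for 16 h at 37C, followed by beta-lactamase FRET detection (LiveBLAzer B/G, 2 h, RT).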

[6] = biological target: Androgen receptor (Homo sapiens) (UniProt P10275); test: qHTS assay to identify small molecule agonists of the androgen receptor (AR) signaling pathway (AID 743036; active = well fitted activation curve with a large enough effect in the signal ratio in the repeat runs, with a control signal flat, not every such curve was filed as active; the % refers to the signal ratio)
How it was run: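 Agonist activity was scored by beta-lactamase reporter fluorescence in stably transfected HEK293 cells exposed to compounds for 16 h at 37C and 5% CO2. Substrate loading took 2 h at room temperature.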

[7] = biological target: Androgen receptor (Homo sapiens) (UniProt P10275); test: qHTS assay to identify small molecule agonists of the androgen receptor (AR) signaling pathway using the MDA cell line (AID 743040; note: nearly all actives have a fitted effect of over 20% in size)
How it was run: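 Agonist activity is measured as luciferase luminescence in human MDA-kb2 cells whose MMTV reporter responds to both AR and GR. Compounds in DMSO incubate 16 h at 37C, 0% CO2, and ONE-Glo is read after 30 min.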

[8] = qHTS assay to identify small molecule antagonists of the androgen receptor (AR) signaling pathway using the MDA cell line - cell viability counter screen (AID 743041; note: nearly all actives have a fitted effect of over 45% in size; note: potency is the fitted concentration of half-maximal effect)
How it was run: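 qHTS viability read-out; MDA-kb2 AR-luc; R1881-stimulated; 16 h exposure at 37C, 0% CO2; CellTiter-Fluor, 30 min; fluorescence intensity.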

[9] = biological target: Androgen receptor (Homo sapiens) (UniProt P10275); test: qHTS assay to identify small molecule antagonists of the androgen receptor (AR) signaling pathway using the MDA cell line (AID 743042; note: nearly all actives have a fitted effect of over 55% in size; note: potency is the fitted concentration of half-maximal effect)
How it was run: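 MDA-kb2 cells (human breast carcinoma, stably carrying an MMTV-luciferase reporter responsive to AR and GR) were plated at 3,000 cells/well and preincubated 5 hr at 37C, then given compound plus R1881 agonist for 16 h. ONE-Glo luminescence was read.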

[10] = qHTS assay to identify small molecule antagonists of the thyroid receptor (TR) signaling pathway (AID 743065); note: nearly all actives have a fitted effect of over 55% in size; note: potency is the fitted concentration of half-maximal effect
How it was run: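 GH3.TRE-Luc rat pituitary cells carrying two TR response elements driving luciferase were plated for 4 h, given compound plus 1 nM T3 (final), and incubated 23.5 h at 37 C. ONE-Glo luminescence measured reporter inhibition; CellTiter-Fluor fluorescence tracked cytotoxicity.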

[11] = tested on: thyroid hormone receptor (rat, GH3 cells); test: qHTS assay to identify small molecule agonists of the thyroid receptor (TR) signaling pathway (AID 743066; calls by dose curve)
[12] = qHTS assay to identify small molecule antagonists of the estrogen receptor alpha (ER-alpha) signaling pathway using the BG1 cell line - cell viability counter screen (AID 743081);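 note: compound given together with 17beta-estradiol as the ER stimulus; nearly all actives have a fitted effect of over 45% in size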; note: potency is the fitted concentration of half-maximal effect
Aromatase (Homo sapiens) = Aromatase (Homo sapiens) (UniProt P11511); test: qHTS assay to identify aromatase inhibitors (AID 743083); note: nearly all actives have a fitted effect of over 55% in size; note: potency is the fitted concentration of half-maximal effect
Aromatase (Homo sapiens), sequence (P11511 whole entry, looked up): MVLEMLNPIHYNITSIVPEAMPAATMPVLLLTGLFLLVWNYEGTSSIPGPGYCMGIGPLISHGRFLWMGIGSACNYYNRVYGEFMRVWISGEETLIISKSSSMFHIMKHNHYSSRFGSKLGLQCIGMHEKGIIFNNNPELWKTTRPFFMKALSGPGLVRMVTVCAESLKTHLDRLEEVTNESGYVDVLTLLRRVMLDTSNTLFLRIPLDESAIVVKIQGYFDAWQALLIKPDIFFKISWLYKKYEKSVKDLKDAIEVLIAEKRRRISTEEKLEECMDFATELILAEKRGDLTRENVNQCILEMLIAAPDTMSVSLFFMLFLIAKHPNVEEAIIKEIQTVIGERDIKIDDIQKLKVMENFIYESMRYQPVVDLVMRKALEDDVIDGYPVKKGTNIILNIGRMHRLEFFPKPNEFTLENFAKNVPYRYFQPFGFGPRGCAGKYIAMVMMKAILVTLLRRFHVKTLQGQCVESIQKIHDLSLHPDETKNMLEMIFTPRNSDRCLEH

[13] = qHTS assay to identify small molecule antagonists of the thyroid receptor (TR) signaling pathway - cell viability counter screen (AID 743064); note: nearly all actives have a fitted effect of over 50% in size
How it was run: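 Same-well viability check: GH3.TRE-Luc cells stimulated with 1 nM T3 alongside test compound for 23.5 h, followed by CellTiter-Fluor fluorescence.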

[14] = biological target: Estrogen receptor (Homo sapiens) (UniProt P03372); test: qHTS assay to identify small molecule agonists of the estrogen receptor alpha (ER-alpha) signaling pathway (AID 743075; calls by dose curve)
Estrogen receptor (Homo sapiens), sequence (P03372 whole entry, looked up): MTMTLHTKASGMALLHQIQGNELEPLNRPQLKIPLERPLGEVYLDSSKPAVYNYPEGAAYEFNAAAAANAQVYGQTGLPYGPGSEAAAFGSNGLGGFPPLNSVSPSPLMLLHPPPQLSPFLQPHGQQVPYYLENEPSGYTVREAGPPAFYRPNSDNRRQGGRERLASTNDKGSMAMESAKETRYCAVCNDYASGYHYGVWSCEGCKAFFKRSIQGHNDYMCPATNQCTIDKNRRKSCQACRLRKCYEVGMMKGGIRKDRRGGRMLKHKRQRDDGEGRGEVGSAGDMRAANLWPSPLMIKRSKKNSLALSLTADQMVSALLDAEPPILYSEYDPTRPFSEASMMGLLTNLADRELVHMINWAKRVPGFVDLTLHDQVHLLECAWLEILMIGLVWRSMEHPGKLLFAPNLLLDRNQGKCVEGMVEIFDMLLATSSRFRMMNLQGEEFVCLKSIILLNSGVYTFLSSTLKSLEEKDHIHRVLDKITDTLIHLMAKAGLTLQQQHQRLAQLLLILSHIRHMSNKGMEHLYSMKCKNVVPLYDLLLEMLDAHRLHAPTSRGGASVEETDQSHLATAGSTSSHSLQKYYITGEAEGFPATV

[15] = biological target: Estrogen receptor (Homo sapiens) (UniProt P03372); test: qHTS assay to identify small molecule agonists of the estrogen receptor alpha (ER-alpha) signaling pathway using the BG1 cell line (AID 743079); note: nearly all actives have a fitted effect of over 20% in size; note: potency is the fitted concentration of half-maximal effect
[16] = biological target: Estrogen receptor (Homo sapiens) (UniProt P03372); test: qHTS assay to identify small molecule antagonists of the estrogen receptor alpha (ER-alpha) signaling pathway (AID 743069; active = well fitted curve in the direction sought with a large enough effect in the signal ratio in the repeat runs, not every such curve was filed as active; the % refers to the signal ratio)
How it was run: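 Screening used a UAS-driven beta-lactamase reporter integrated into HEK293 cells expressing ER-alpha, stimulated with 17beta-estradiol alongside test compounds over 18 hr at 37C; signal came from LiveBLAzer B/G FRET fluorescence.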

[17] = qHTS assay to identify small molecule antagonists of the estrogen receptor alpha (ER-alpha) signaling pathway - cell viability counter screen (AID 743074; calls by dose curve; note: nearly all actives have a fitted effect of over 45% in size)
[18] = qHTS assay to identify small molecule antagonists of the estrogen receptor alpha (ER-alpha) signaling pathway using the BG1 cell line (AID 743080; calls by dose curve;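 note: BG1 cells stimulated with 17beta-estradiol alongside compound; nearly all actives have a fitted effect of over 25% in size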; note: potency is the fitted concentration of half-maximal effect)
How it was run: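 Quantitative HTS on the Tox21 10K library: BG1 cells with endogenous ER-alpha and ERE-luciferase reporter, 17beta-estradiol stimulation, 21.5 h compound exposure, luminescence endpoint with parallel fluorescence cytotoxicity counter-read.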

[19] = qHTS assay for identifying genotoxic compounds that show differential cytotoxicity against isogenic chicken DT40 cell lines with known DNA damage response pathways - Rev3 mutant cell line (AID 743014); note: nearly all actives have a fitted effect of over 55% in size; note: potency is the fitted concentration of half-maximal effect

SMILES | Potency [1] | Potency [2] | Potency [3] | Potency [4] | Potency [5] | Potency [6] | Potency [7] | Potency [8] | Potency [9] | Potency [10] | Potency [11] | Potency [12] | Potency (Aromatase (Homo sapiens)) | Potency [13] | Potency [14] | Potency [15] | Potency [16] | Potency [17] | Potency [18] | Potency [19]
O=[N+]([O-])c1ccc(NCCO)c(OCCO)c1 | inactive | inactive | inactive | inactive | inactive | inactive | inactive | 54.5 µM (active) | inactive | inactive | inactive | 68.7 µM (active) | 17.2 µM (active) | – | – | – | – | – | – | –
O=C(OCCc1ccccc1)c1ccccc1 | inactive | inactive | inactive | inactive | – | – | – | inactive | – | inactive | inactive | inactive | inactive | inactive | inactive | 24.3 µM (active) | – | – | – | –
CC(C)Nc1ccc(NC(C)C)c2c1C(=O)c1ccccc1C2=O | inactive | inactive | inactive | inactive | – | – | – | inactive | – | inactive | inactive | inactive | inactive | inactive | inactive | inactive | inactive | inactive | – | –
CC(CC=O)c1ccccc1 (configuration not stated) | inactive | inactive | inactive | inactive | – | – | – | inactive | – | inactive | inactive | inactive | inactive | inactive | inactive | inactive | inactive | inactive | inactive | –
COC(=O)c1ccc(I)cc1S(=O)(=O)NC(=O)Nc1nc(C)nc(OC)n1 | inactive | inactive | inactive | inactive | – | – | – | inactive | – | inactive | – | inactive | inactive | inactive | – | – | – | inactive | – | –
CC(=O)[O][Al][O]C(C)=O | inactive | inactive | inactive | inactive | – | – | – | inactive | – | – | inactive | inactive | inactive | inactive | – | – | – | inactive | inactive | –
C[C@H](CCC(=O)O)[C@H]1CC[C@H]2[C@@H]3CC[C@@H]4C[C@H](O)CC[C@]4(C)[C@H]3C[C@H](O)[C@]12C | inactive | inactive | inactive | inactive | – | – | – | inactive | – | 68.8 µM (active) | inactive | inactive | inactive | inactive | inactive | inactive | inactive | inactive | inactive | –
C=CCOC(=O)CCC1CCCCC1 | inactive | inactive | inactive | inactive | – | – | – | inactive | – | inactive | inactive | inactive | inactive | inactive | – | – | – | inactive | – | –
CC1=CCCC(C)(C)C12CCC(C)O2 (configuration not stated) | inactive | 24.3 µM (active) | 13.7 µM (active) | inactive | – | – | – | inactive | – | inactive | inactive | inactive | – | inactive | – | – | – | inactive | – | –
Nc1cccc(S(=O)(=O)c2cccc(N)c2)c1 | inactive | 61.1 µM (active) | 61.1 µM (active) | inactive | – | – | – | inactive | – | inactive | inactive | inactive | inactive | inactive | inactive | inactive | inactive | inactive | inactive | –
OC[C@H]1O[C@@H](OCCc2ccc(O)cc2)[C@H](O)[C@@H](O)[C@@H]1O | inactive | inactive | inactive | inactive | – | – | – | inactive | – | inactive | inactive | inactive | inactive | inactive | inactive | inactive | inactive | – | inactive | –
Cc1cccc(C)c1NC(=O)CN(CC(=O)O)CC(=O)O | inactive | inactive | – | inactive | – | – | – | inactive | – | inactive | inactive | inactive | inactive | – | – | – | – | inactive | – | inactive
CCCCCCCCCCCc1ccccc1 | inactive | inactive | – | inactive | – | – | – | inactive | – | inactive | inactive | inactive | inactive | inactive | inactive | inactive | – | – | inactive | 60.3 µM (active)
c1ccc(CNCCNCc2ccccc2)cc1 | inactive | inactive | – | inactive | – | – | – | inactive | – | – | inactive | inactive | inactive | inactive | inactive | inactive | inactive | inactive | inactive | inactive
Cn1c(=O)cc(Oc2ccc(F)cc2F)c2cnc(NCC(C)(C)O)nc21 | inactive | inactive | 27.3 µM (active) | inactive | – | – | – | inactive | – | inactive | inactive | inactive | inactive | inactive | inactive | – | inactive | inactive | 19.3 µM (active) | –
Cc1nn(C)c(Oc2ccccc2)c1/C=N/OCc1ccc(C(=O)OC(C)(C)C)cc1 | inactive | 0.0022 µM (active) | – | – | 0.123 µM (active) | inactive | inactive | 0.0077 µM (active) | 0.0024 µM (active) | – | – | – | – | – | – | – | – | – | – | 0.0024 µM (active)
CCCCCC[C@@H](O)C/C=C\CCCCCCCC(=O)OC | inactive | inactive | inactive | inactive | inactive | inactive | inactive | inactive | inactive | inactive | inactive | inactive | inactive | inactive | inactive | inactive | – | inactive | inactive | –
